Data published in PubChem BioAssay AID623911 (Vanderbilt High Throughput Screening Facility, 2012).
The whole screen tested about 2,100 compounds, of which about 770 (37%) were called active.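 Rule for the calls: active = by-eye trace score of 1 for enhancers or -1 for inhibitors, so actives lie on both sides (some results past the limit were not filed as active); inactive = score 0, or 3 fluorescent, or 4 baseline rise.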 The list shows a part of the results.

molecular target: G protein-activated inward rectifier potassium channel 2 (Homo sapiens) + G protein-activated inward rectifier potassium channel 1 (Homo sapiens) (UniProt P48051+P48549); experiment: GIRK1/2 thallium flux modulators, retest, confirmation, cell-based, HEK293 rmGlu8/hGIRK1/2, FluoZin-2 (AID 623911); details: HEK293 rmGlu8/hGIRK1/2, thallium flux FluoZin-2; actives lie on both sides; glutamate co-added at its EC20 level
Sequence (P48051 whole entry, looked up): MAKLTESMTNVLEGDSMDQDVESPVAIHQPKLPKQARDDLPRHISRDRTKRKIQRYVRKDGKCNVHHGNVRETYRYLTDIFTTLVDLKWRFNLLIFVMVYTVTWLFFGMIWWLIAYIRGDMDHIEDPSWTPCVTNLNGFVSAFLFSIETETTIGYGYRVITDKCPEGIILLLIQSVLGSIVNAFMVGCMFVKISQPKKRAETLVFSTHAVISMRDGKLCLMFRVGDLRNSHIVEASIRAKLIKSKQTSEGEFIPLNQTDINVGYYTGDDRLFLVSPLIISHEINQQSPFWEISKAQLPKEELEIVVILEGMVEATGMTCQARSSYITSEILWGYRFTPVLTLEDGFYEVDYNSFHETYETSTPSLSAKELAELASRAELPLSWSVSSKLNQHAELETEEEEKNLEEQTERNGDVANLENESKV
Sequence (P48549 whole entry, looked up): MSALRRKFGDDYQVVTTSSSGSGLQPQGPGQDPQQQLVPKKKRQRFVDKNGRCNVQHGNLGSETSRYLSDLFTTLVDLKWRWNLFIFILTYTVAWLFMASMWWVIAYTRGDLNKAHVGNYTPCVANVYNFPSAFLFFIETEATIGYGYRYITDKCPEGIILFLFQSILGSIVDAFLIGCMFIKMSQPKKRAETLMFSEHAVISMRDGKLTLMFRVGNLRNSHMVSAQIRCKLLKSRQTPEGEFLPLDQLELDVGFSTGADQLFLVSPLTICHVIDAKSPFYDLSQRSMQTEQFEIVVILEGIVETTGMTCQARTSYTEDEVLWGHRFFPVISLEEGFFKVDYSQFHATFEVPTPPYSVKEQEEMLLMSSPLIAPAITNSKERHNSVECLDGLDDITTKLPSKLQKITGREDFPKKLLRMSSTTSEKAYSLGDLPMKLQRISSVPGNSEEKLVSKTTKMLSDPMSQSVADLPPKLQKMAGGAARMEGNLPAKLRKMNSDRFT

| Compound | manual score |
| --- | --- |
| CC(=O)CN1Cc2ccccc2/C1=N\C(=O)Nc1ccccc1 | 0 (inactive) |
| O=C(Oc1c(Cl)cc(Cl)c2cccnc12)c1ccco1 | 1 (active) |
| CCCC(=O)NC(c1cccs1)c1cc([N+](=O)[O-])c2cccnc2c1O (stereo not drawn) | 0 (inactive) |
| CC1(C)NC(=O)N(CC(O)COc2ccc(-c3ccc(C#N)cc3)cc2)C1=O (stereo not drawn) | 0 (inactive) |
| S=C(Nc1cccc(Cl)c1)Nc1ccccc1Oc1ccccc1 | 1 (active) |
| CCN(CC)c1ccc(/C=C2/C(=O)c3ccc(C(=O)O)cc3C2=O)cc1 | 3 (inactive) |
| COC(=O)c1cc2sccc2n1CC(=O)N1CCCc2ccccc21 | -1 (active) |
| CC(C)C(=O)NC(=S)N(Cc1ccccc1)Cc1ccccc1 | 1 (active) |
| CC1(C)CC(=O)C2=C(C1)N(c1ccccc1)C(N)=C(C#N)C2c1ccsc1 (stereo not drawn) | -1 (active) |
| COc1ccc(NC(=O)C(=O)NNC(=O)c2cccs2)c(OC)c1 | 1 (active) |
| CCOc1ccc(Br)cc1/C(C)=N\NC1=NCCN1 | -1 (active) |
| CCc1ccc(/C=C/C(=O)C2C(=O)c3ccccc3C2=O)cc1 | 1 (active) |
| COC(=O)CSc1nc2ncccc2[nH]1 | 0 (inactive) |
| Cc1nnc(NC(=O)c2ccco2)s1 | 0 (inactive) |
| Fc1ccc(NC(=S)N/N=C/c2ccc(F)c(F)c2)c(F)c1 | 1 (active) |
| N#CC1=C(N)SC(N)=C(C#N)C1c1c(Cl)cccc1Cl | -1 (active) |
| CC(Oc1ccc(Cl)cc1)C(=O)N/N=C/c1ccsc1 (stereo not drawn) | 1 (active) |
| COc1ccc(C2CC(c3ccc(Cl)c(Cl)c3)Nc3nc(N)nn32)cc1 (stereo not drawn) | 1 (active) |
| CCN(CC)CCN1C(=O)c2oc3ccccc3c(=O)c2C1c1ccccc1 (stereo not drawn) | 0 (inactive) |
| COc1ccccc1C(c1nnnn1CCc1ccccc1)N1CCCCCC1 (stereo not drawn) | -1 (active) |
| COc1ccccc1N(C)S(=O)(=O)c1ccc(C(=O)N(CC(N)=O)C(C)C)cc1 | 0 (inactive) |
| CCC(C)NC(=O)CN1C(=O)CC(C)(C)S(=O)(=O)c2ccccc21 (stereo not drawn) | 0 (inactive) |
| CCc1cc(C(N)=O)c(NC(=O)c2ccc(OC)cc2)s1 | 0 (inactive) |
| CCC(NC(=O)c1ccccc1O)c1ccccc1 (stereo not drawn) | 0 (inactive) |
| Cc1ccc(S(=O)(=O)CC(=O)Nc2ccc(S(=O)(=O)Nc3onc(C)c3C)cc2)cc1 | -0.5 (inactive) |
| CN(C)S(=O)(=O)c1cccc(NC(=O)COc2cccc(C#N)c2)c1 | 0 (inactive) |
| S=C(NCc1cccs1)Nc1cccc(Cl)c1 | 1 (active) |

| Compound | manual score |
| --- | --- |
| Cc1ccc(-c2cnc(NC(=O)CCC(=O)N3CCCCC3)n2C)cc1 | 0 (inactive) |
| CN(C)c1ccc(/C=N\NC(=S)SCN2C(=O)C3CCC(C)(C2=O)C3(C)C)cc1 (stereo not drawn) | 0 (inactive) |
| CCc1ccc2c(c1)C1(NN=C(c3cccc4ccccc34)S1)C(=O)N2 (stereo not drawn) | 0 (inactive) |
| Cc1ccccc1Cn1cc(NC(=O)c2nc3ncccn3n2)cn1 | 0 (inactive) |
| C=CCOc1cccc(C2C(C(=O)c3ccc(C)o3)=C(O)C(=O)N2c2nccs2)c1 (stereo not drawn) | 3 (inactive) |
| Cc1ccc(-c2cc(-c3n[nH]c(=S)o3)c3ccccc3n2)cc1 | 0 (inactive) |
| CCn1c(SCC(=O)c2cc(C)n(CC3CCCO3)c2C)nc2ccccc21 (stereo not drawn) | -1 (active) |
| CC(C)C(=O)Nc1cccc(NC(=O)c2cc3ccccc3o2)c1 | 0 (inactive) |
| Cc1cc(NC(=O)c2c(F)cccc2Cl)n(-c2nc3ccccc3[nH]2)n1 | 0 (inactive) |
| CN(C)S(=O)(=O)c1cccc(NC(=O)Cc2ccc(Cl)cc2)c1 | 1 (active) |
| COc1ccc(-c2nnc(NC(=O)c3ccc(S(=O)(=O)N4CCc5ccccc5C4)cc3)o2)cc1 | 0 (inactive) |
| CCc1ccc(-c2nc(CN3CCC(C(=O)NCc4ccco4)CC3)c(C)o2)cc1 | -1 (active) |
| CCOC(=O)N1CCN(C(=O)CSc2nc3c(c(=O)n2-c2ccccc2OC)SCC3)CC1 | 0 (inactive) |
| COc1ccc2occ(C(=O)c3ccc(N=C(C)N(C)C)cc3)c2c1 | -1 (active) |
| Oc1c(Cl)cc(Cl)c2c1NCCC2 | 0 (inactive) |
| CS(=O)(=O)Nc1ccc(C2=NN(C(=O)C3CCCCC3)C(c3cccs3)C2)cc1 (stereo not drawn) | -0.5 (inactive) |
| CN(C)CCNc1ncnc2c1cnn2-c1ccc(Cl)cc1 | 0 (inactive) |
| COC(=O)c1ccc(C)c(NC(=O)CN2C(=O)c3ccccc3S2(=O)=O)c1 | 0 (inactive) |
| Cn1c(=O)cc(OCCCC(=O)NCc2ccc3c(c2)OCO3)c2ccccc21 | 0 (inactive) |
| CCOC(=O)c1c(NS(=O)(=O)c2ccc(Br)cc2)sc2c1CCC2 | 1 (active) |
| Cc1ccc(-c2nnc(SCC(=O)Nc3ccc4c(c3)OCCO4)n2N)cc1 | 0 (inactive) |
| COC(=O)COc1ccc(S(=O)(=O)Nc2ccccc2C(=O)OC)cc1 | 0 (inactive) |
| Cc1c(C)[n+](=O)c2c(n1[O-])CCC2 | 0 (inactive) |
| CCCCn1nc(C(=O)N2CCc3ccccc32)c2ccccc2c1=O | -1 (active) |
| Cc1ccc(-c2csc3ncnc(N4CCN(C(=O)c5ccccc5)CC4)c23)cc1 | -1 (active) |
| O=c1[nH]c2ccc(Cl)cc2c(=O)n1Cc1ccco1 | 0 (inactive) |
